This is a sample that favours compounds with a hit; in the whole collection about 2.4% have one here.
D2 antag: HTS Assay for Allosteric Antagonists of the Human D2 Dopamine Receptor: Primary Screen for Antagonists | inhibition, % at 10 µM | D(2) dopamine receptor (Homo sapiens), P14416 | 2% of 340,000 active | HEK293 TREx D2 cells, calcium flux, dopamine EC80; in the data active means inhibition above about 30%; inactive means below that, where a call was filed; further: 0% is about no effect
Target sequence (P14416 whole entry, looked up): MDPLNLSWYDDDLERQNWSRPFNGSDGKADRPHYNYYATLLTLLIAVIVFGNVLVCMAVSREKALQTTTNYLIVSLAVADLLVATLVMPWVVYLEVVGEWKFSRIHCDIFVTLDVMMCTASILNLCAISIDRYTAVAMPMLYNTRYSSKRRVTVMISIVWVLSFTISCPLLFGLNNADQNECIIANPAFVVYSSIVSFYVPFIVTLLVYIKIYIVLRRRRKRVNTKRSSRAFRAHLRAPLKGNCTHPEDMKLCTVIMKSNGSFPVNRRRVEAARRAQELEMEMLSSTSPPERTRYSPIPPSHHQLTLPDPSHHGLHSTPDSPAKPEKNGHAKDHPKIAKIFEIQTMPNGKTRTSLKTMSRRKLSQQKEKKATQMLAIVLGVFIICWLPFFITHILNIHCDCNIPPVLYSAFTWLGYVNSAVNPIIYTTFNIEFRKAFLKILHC
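Overnight-induced (tetracycline, 30 C) HEK293 T-REx cells carrying force-coupled D2 receive a no-wash calcium dye, then compound, then EC80 dopamine at 180 s; signals are read kinetically throughout.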
D2 ag-1: Beta-Arrestin HTS for Positive Allosteric Modulators of the Human D2 Dopamine Receptor: Agonists; DiscoveRx PathHunter D2 beta-arrestin, luminescence, 90 min; 100% = 57 uM dopamine signal; D(2) dopamine receptor (Homo sapiens), P14416; AID 624465, 2012; 0.084% of 360,000 active; activation, % (no concentration beside the values); in the data active means activation above about 40%
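Agonist mode: compounds alone added to overnight-plated D2 PathHunter cells for 90 min at 37 C, with 57 uM final dopamine (EC100) defining full response. Beta-arrestin recruitment detected by chemiluminescent reagent, read after 1 h at ambient temperature.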
D2 PAM-1: HTS Assay for Positive Allosteric Modulators of the Human D2 Dopamine Receptor: Primary Screen for Potentiators. AID 485347, 2010. 0.34% of 340,000 active. potentiation, % at 10 µM. D(2) dopamine receptor (Homo sapiens), P14416. HEK293 T-REx D2, calcium flux, EC20 dopamine potentiation;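 active means potentiation over 3 SD above the plate norm, cut at about 30% in these data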; further: 0% is about no effect
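Potentiation of an EC20 dopamine calcium response is measured in a force-coupled, tetracycline-inducible Hek293 Trex D2 line. Compound-only kinetic reads over 180 s flag agonists before dopamine addition.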
D2 PAM-2: Beta-Arrestin HTS for Positive Allosteric Modulators of the Human D2 Dopamine Receptor: Potentiators. D(2) dopamine receptor (Homo sapiens), P14416. DiscoveRx D2 beta-arrestin cells, luminescence, 90 min; 100% = 57 uM dopamine signal. potentiation, % (concentration not given with the values). 0.23% of 360,000 active. AID 624464, 2012; in the data active means potentiation above about 50%
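PathHunter D2 cells, attached overnight at 37 deg C, received compound in DMSO plus dopamine at EC20 (50 nM final) for 90 min at 37 deg C. Beta-arrestin recruitment was read as luminescence after 1 h with detection reagent at ambient temperature.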
D2 ag-2: HTS Assay for Allosteric Agonists of the Human D2 Dopamine Receptor: Primary Screen for Agonists; D(2) dopamine receptor (Homo sapiens), P14416; HEK293 T-REx D2 cells, calcium flux agonist mode; activation, % at 2 µM; 0.53% of 340,000 active;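 active means activation over 3 SD above normal in the single-dose calcium agonist read, cut at about 30% in these data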; further: 0% is about no effect
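In this primary screen, compounds producing a positive calcium signal within 180 s of addition to tetracycline-induced, force-coupled HEK293 Trex D2 cells are flagged; cells are dye-loaded with a no-wash calcium kit beforehand.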
The depositor's hits bear a star; ? = inconclusive; nt = not tested or not shown.

SMILES	D2 antag	D2 ag-1	D2 PAM-1	D2 PAM-2	D2 ag-2
CC(C)CCNC(=O)C1CCN(c2nnc(-n3cccc3)s2)CC1	-7	-3	8	-3	1
COC(=O)NC1(C(F)(F)F)C(=O)NC(C)=C1C(=O)OC (configuration not stated)	-4	0	39*	-10	1
CCN(C(=O)CSc1nc(-c2ccccc2)no1)c1cccc(C)c1	nt	nt	-7	nt	2
O=C(O)c1ccc(N=Cc2c(O)ccc3ccccc23)cc1	-5	6	-15	3	39*
c1ccc(CN2CCN(c3nc4ccccc4n4cnnc34)CC2)cc1	68*	-5	-32	-5	1
Brc1cccc(OCCCCN2CCCCC2)c1	88*	-1	-37	-13	1
O=C1NC2(CCOc3ccccc32)C(=O)N1CC(=O)N(Cc1ccccc1)C1CCS(=O)(=O)C1 (configuration not stated)	40*	-2	24	5	-1
CCN(C(=O)C1CCN(S(=O)(=O)c2c(C)noc2/C=C/c2ccc(C)cc2)CC1)c1cccc(C)c1	nt	nt	-1	nt	1
CCN1C(=O)c2ccccc2S(=O)c2ccc(C(=O)N3CCCCCC3)cc21 (configuration not stated)	32*	-1	-3	-3	0
O=c1oc2c(CN3CCOCC3)c(O)ccc2c2c1CCC2	-2	-3	10	-8	0
CCOc1ccc(CN2CCC(n3nccc3NC(=O)c3ccccc3OC)CC2)cc1	38*	-5	-26	-39	0
COCCNC(=S)N/N=C(\C)c1ccc(C)c([N+](=O)[O-])c1	32*	2	-2	-6	-2
CC(C)CC(=O)Nc1cccc(-c2csc(-c3ccccc3)n2)c1	-12	-1	-29	0	1
COc1ccc2c(C(=O)c3ccc(C)cc3)n(Cc3ccc(C(N)=O)cc3)[n+]([O-])c2c1	60*	1	21	-9	-2
COCOc1ccc(-c2ncc(OCCN3CCCC3=O)nc2NC(=O)c2cc3ccccc3s2)cc1	nt	-2	nt	16	nt
Cc1ccc(NC(=O)c2nc(S(=O)(=O)Cc3ccc(F)cc3)ncc2Cl)cc1C	nt	nt	-7	nt	2
COc1ccc(C(CNC(=O)COc2ccc(F)cc2Br)N2CCCC2)cc1 (configuration not stated)	1	-3	42*	-21	-1
COc1cc(-c2nc(CN3CCN(c4ncccn4)CC3)c(C)o2)ccc1F	1	?	-6	-5	31*
O=C1NC(Cc2ccc(O)cc2)c2nc3ccc(F)cc3c(=O)n2-c2ncccc21 (configuration not stated)	nt	-2	nt	nt	nt
Cc1ccn(CC(C)C(=O)O)n1 (configuration not stated)	34*	-3	-14	-4	1
CN1CCN(CCCN2c3ccccc3Sc3ccc(S(=O)(=O)N(C)C)cc32)CC1	82*	-6	-23	-37	1
Cc1cc(N2C(=O)Cc3ccccc3C2=O)ccc1C(C)C	-20	-1	-7	-4	1
COc1cc2c(cc1OC)C(COc1ccc(F)cc1)N(C(=O)Cc1ccc(F)cc1)CC2 (configuration not stated)	nt	nt	-9	nt	1
CCN(CC)CC(O)c1ccc2ccc3ccc(O)cc3c2c1 (configuration not stated)	nt	-1	nt	-22	nt
O=C(COc1ccc(Cl)cc1)Nc1ccc2[nH]ncc2c1	34*	-1	2	-9	0
SMILES	D2 antag	D2 ag-1	D2 PAM-1	D2 PAM-2	D2 ag-2
CC1CCN(CCCn2c(=S)[nH]c3ccccc3c2=O)CC1	22	-3	-18	-42	0
CCOC(=O)c1c(NC(=O)c2cc3nc(-c4ccc(Br)cc4)cc(C(F)(F)F)n3n2)sc(C(C)=O)c1C	nt	nt	7	nt	1
O=C(O)/C(=C\c1cccc(F)c1)c1ccc(S(=O)(=O)N2CCCCC2)s1	-11	-6	6	10	-1
CCC(C)c1ccccc1OCCCN(C)Cc1ccccc1 (configuration not stated)	35*	-3	-24	-22	1
CN1CCN(c2nc(Nc3ccccc3)nc(N)c2[N+](=O)[O-])CC1	83*	-2	-25	-17	-1
COc1ccc(NC(=O)c2ccc(-c3ccccc3Cl)o2)cc1	42*	-3	-17	-25	-1
C#CCn1c2ccccc2c2nc3ccccc3nc21	-13	1	14	-1	0
O=C(Cn1c(-c2cccs2)cc2ccccc21)NCCCN1CCN(c2ccccc2F)CC1	nt	nt	-22	nt	nt
COC(=O)c1ccccc1NC(=O)Nc1cccs1	38*	-2	-7	-24	0
Nc1c(C(=O)CSc2n[nH]c(-c3ccccc3Br)n2)c(=O)[nH]c(=O)n1C1CC1	-11	-4	-6	-7	0
CSc1ncccc1C(=O)OCc1c(F)cccc1Cl	-10	-3	30*	8	2
COCc1nnc(NC(=O)C2CC(=O)N(CCc3ccc(F)cc3)C2)s1 (configuration not stated)	30*	-3	-7	-7	1
COC(=O)c1cc(C(=O)N2CCN(c3cccc(Cl)c3)CC2)cc([N+](=O)[O-])c1	30*	12	-4	17	0
Cn1c(N)c(C(=O)CSc2nnc(-c3c[nH]c4ccccc34)n2C2CC2)c(=O)[nH]c1=O	12	-2	8	1	1
O=C(NCC(c1ccco1)N1CCCC1)c1cc2ccccc2s1 (configuration not stated)	35*	7	-22	-3	0
Clc1ccc(N=c2ssnc2Cl)nc1	-5	-1	-8	103*	1
CSc1nc2ccc(NC(=O)c3ccc(F)c(F)c3)cc2s1	-11	-2	-5	-5	2
CCN1CCN(c2ccc(N3CCN(C(=O)c4ccc(Br)o4)CC3)nn2)CC1	5	-4	-11	-26	0
CC(=O)Nc1ccc(Sc2ncccc2C(=O)Nc2ccc(F)cc2)cn1	2	0	6	-4	33*
N/C(=N\N=C/c1ccc(Br)cc1)N/N=C\c1ccc(Br)cc1	1	-2	-3	-14	0
O=C(NCc1ccccc1)c1cc(-c2cccs2)on1	nt	0	nt	-10	nt
COc1cccc(NC(=O)C2(C)CCN2C(=O)CCc2ccc(Cl)cc2Cl)c1 (configuration not stated)	nt	-3	nt	-11	nt
COCCn1c(N)c(C#N)c2nc3ccccc3nc21	36*	1	-5	-4	1

Screening results from PubChem.
